A short description of assay [1]: NCI Yeast Anticancer Drug Screen. Data for the rad50 strain (AID 155).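 Also: 0% = growth of vehicle-only cultures of the same strain.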 The following applies: S. cerevisiae rad50 strain growth inhibition, active compounds read high. A digest of the protocol:
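DNA repair mutant yeast, compound exposure, growth read-out; inhibition is taken relative to vehicle.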

Assay [2] in a line: NCI Yeast Anticancer Drug Screen. Data for the mec2-1 strain (AID 157). The following applies: S. cerevisiae mec2-1 strain, active compounds read high. The method, boiled down: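 Cells of the genetically defined mec2-1 yeast strain are incubated with test compound. Inhibition of growth is calculated against vehicle-treated controls.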
The nature of assay [3]: NCI Yeast Anticancer Drug Screen. Data for the sgs1 mgt1 strain (AID 161).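 Also: 0% = growth of cultures given vehicle only.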 The following applies: S. cerevisiae sgs1 mgt1 strain, active compounds read high. A digest of the protocol:
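Mutant yeast exposed to compound; growth scored against vehicle-only wells.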

The nature of assay [4]: NCI Yeast Anticancer Drug Screen. Data for the cln2 rad14 strain (AID 165).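 Also: 0% = growth equal to vehicle treated cultures.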 The following applies: S. cerevisiae cln2 rad14 strain, active compounds read high. A digest of the protocol:
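The screen exposed genetically defined yeast (cln2 rad14) to test compounds and scored growth inhibition relative to vehicle-treated controls.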

Assay [5] in a line: NCI Yeast Anticancer Drug Screen. Data for the bub3 strain (AID 167). The following applies: S. cerevisiae bub3 mutant strain, active compounds read high. The method, boiled down: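 In this screen, a yeast mutant lacking normal mitotic checkpoint function is challenged with compound. Relative growth versus vehicle gives the inhibition value.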
A short description of assay [6]: NCI Yeast Anticancer Drug Screen. Data for the mlh1 rad18 strain (AID 175). The note with it: S. cerevisiae mlh1 rad18 strain growth inhibition, active compounds read high. The method, boiled down: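 Compound-treated yeast growth, normalised to vehicle controls. Strain bears defined DNA repair mutations.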
Where [7] appears, read: at 5.0 µM (retest, dose inferred, filed as 0.5).
[8] abbreviates: at 50.0 µM (retest, dose inferred, filed as 5.0).

The structures appear in SMILES notation. About 79,000 compounds went through this panel and 15% of them were active in at least one assay; those are over-represented in the sample as a whole. Values without a mark were called inactive. The source made the active and inactive calls. Rule as the data show it: active = growth inhibition above about 70%; inactive = the rest.

In the case of `O=[N+]([O-])/C(=C\c1cccs1)c1ccccc1`, the growth inhibition is 90% (active) in assay [1] (setting [7]); 98% (active) in assay [1] (setting [8]); 99.2% (active) in assay [1] (at 50.0 µM); 92% (active) in assay [2] (setting [7]); 99% (active) in assay [2] (setting [8]); 99.7% (active) in assay [2] (at 50.0 µM). Moreover, the growth inhibition was 83% (active) in assay [3] (setting [7]); 99% (active) in assay [3] (setting [8]); 99.5% (active) in assay [3] (at 50.0 µM); 75% (active) in assay [4] (setting [7]); 99% (active) in assay [4] (setting [8]); 99.1% (active) in assay [4] (at 50.0 µM). Further, the growth inhibition in assay [5] (setting [7]) is 90% (active); in assay [5] (setting [8]), 99% (active); in assay [5] (at 50.0 µM) it was 99.5% (active); in assay [6] (setting [7]) it was 96% (active); in assay [6] (setting [8]), 99% (active); in assay [6] (at 50.0 µM), 99.3% (active).
As for `O=Cc1ccc(O)cc1O`, the growth inhibition in assay [1] (setting [7]) was 8%; in assay [1] (setting [8]), 24%; in assay [1] (at 50.0 µM), 58.5%; in assay [2] (setting [7]), 8%; in assay [2] (setting [8]), 16%; in assay [2] (at 50.0 µM), 29.6%. Further, the growth inhibition is 7% in assay [3] (setting [7]); 15% in assay [3] (setting [8]); 25.8% in assay [3] (at 50.0 µM); 4% in assay [4] (setting [7]); 14% in assay [4] (setting [8]); -38.6% in assay [4] (at 50.0 µM). The growth inhibition is 7% in assay [5] (setting [7]); 10% in assay [5] (setting [8]); 55.4% in assay [5] (at 50.0 µM); 1% in assay [6] (setting [7]); 13% in assay [6] (setting [8]); 59% in assay [6] (at 50.0 µM).
Take `CN(C)CC/[N+]([O-])=C(/c1ccccc1)C12CC3CC(CC(C3)C1)C2`: the growth inhibition was -6% in assay [1] (setting [7]); 6% in assay [1] (setting [8]); -16.6% in assay [1] (at 50.0 µM); -1% in assay [2] (setting [7]); -1% in assay [2] (setting [8]); 1.8% in assay [2] (at 50.0 µM). The growth inhibition is 14% in assay [3] (setting [7]); 31% in assay [3] (setting [8]); 16.9% in assay [3] (at 50.0 µM); 7% in assay [4] (setting [7]); -1% in assay [4] (setting [8]); 17.1% in assay [4] (at 50.0 µM). Besides, the growth inhibition is 1% in assay [5] (setting [7]); 3% in assay [5] (setting [8]); -1.9% in assay [5] (at 50.0 µM); 9% in assay [6] (setting [7]); 25% in assay [6] (setting [8]); 70.6% (active) in assay [6] (at 50.0 µM).
With `[O-]c1c2cc(-[n+]3c(-c4ccccc4)cc(-c4ccccc4)cc3-c3ccccc3)cc1CO[C@@H](c1ccccc1)[C@H](c1ccccc1)OCc1cccc(n1)CO[C@@H](c1ccccc1)[C@H](c1ccccc1)OC2`, the growth inhibition is 98% (active) in assay [1] (setting [7]); 96% (active) in assay [1] (setting [8]); 87.2% (active) in assay [1] (at 50.0 µM); 98% (active) in assay [2] (setting [7]); 98% (active) in assay [2] (setting [8]); 90.8% (active) in assay [2] (at 50.0 µM). Further, the growth inhibition in assay [3] (setting [7]) is 100% (active); in assay [3] (setting [8]), 98% (active); in assay [3] (at 50.0 µM), 90.5% (active); in assay [4] (setting [7]) it was 97% (active); in assay [4] (setting [8]) it was 98% (active); in assay [4] (at 50.0 µM), 90.2% (active). Further, the growth inhibition in assay [5] (setting [7]) is 99% (active); in assay [5] (setting [8]), 99% (active); in assay [5] (at 50.0 µM) it was 89.3% (active); in assay [6] (setting [7]) it was 98% (active); in assay [6] (setting [8]), 97% (active); in assay [6] (at 50.0 µM), 86.7% (active).
Take `CC(=O)OC1CCC2(C)C3CCC4(C)C(CCC4(Br)C(=O)CBr)C3CC(Br)C2(Br)C1` (configuration not stated): the growth inhibition in assay [1] (setting [7]) was -1%; in assay [1] (setting [8]), 19%; in assay [1] (at 50.0 µM) it was 68.8%; in assay [2] (setting [7]) it was -5%; in assay [2] (setting [8]) it was 15%; in assay [2] (at 50.0 µM), 52.2%. The growth inhibition in assay [3] (setting [7]) was -5%; in assay [3] (setting [8]), 10%; in assay [3] (at 50.0 µM) it was 53.4%; in assay [4] (setting [7]) it was -2%; in assay [4] (setting [8]) it was 9%; in assay [4] (at 50.0 µM), 26.9%. Further, the growth inhibition in assay [5] (setting [7]) is -3%; in assay [5] (setting [8]) it was 7%; in assay [5] (at 50.0 µM) it was 49.5%; in assay [6] (setting [7]), 3%; in assay [6] (setting [8]), -3%; in assay [6] (at 50.0 µM), 76.4% (active).
As for `C=CCOC(=O)OCCCO`, the growth inhibition in assay [1] (setting [7]) was 0%; in assay [1] (setting [8]), -3%; in assay [1] (at 50.0 µM), 91.7% (active); in assay [2] (setting [7]), -1%; in assay [2] (setting [8]), -1%; in assay [2] (at 50.0 µM), 99.2% (active). Further, the growth inhibition in assay [3] (setting [7]) was 2%; in assay [3] (setting [8]) it was -1%; in assay [3] (at 50.0 µM), 97.2% (active); in assay [4] (setting [7]), -5%; in assay [4] (setting [8]) it was 2%; in assay [4] (at 50.0 µM) it was 95.8% (active). Further, the growth inhibition in assay [5] (setting [7]) was -1%; in assay [5] (setting [8]), -3%; in assay [5] (at 50.0 µM), 98.8% (active); in assay [6] (setting [7]), -1%; in assay [6] (setting [8]), -1%; in assay [6] (at 50.0 µM), 95.5% (active).
For `CSC(=S)N/N=C(C)/C=C/c1ccccc1`, the growth inhibition is 9% in assay [1] (setting [7]); 98% (active) in assay [1] (setting [8]); 98.2% (active) in assay [1] (at 50.0 µM); 14% in assay [2] (setting [7]); 98% (active) in assay [2] (setting [8]); 98.5% (active) in assay [2] (at 50.0 µM). Also, the growth inhibition in assay [3] (setting [7]) was 25%; in assay [3] (setting [8]), 98% (active); in assay [3] (at 50.0 µM) it was 97.7% (active); in assay [4] (setting [7]), -10%; in assay [4] (setting [8]), 94% (active); in assay [4] (at 50.0 µM), 97.8% (active). The growth inhibition in assay [5] (setting [7]) was 13%; in assay [5] (setting [8]) it was 98% (active); in assay [5] (at 50.0 µM), 97.4% (active); in assay [6] (setting [7]) it was 20%; in assay [6] (setting [8]) it was 93% (active); in assay [6] (at 50.0 µM), 95.3% (active).
Turning to `O=C(CCCl)Nc1ccc(CCC(=O)c2ccccc2NC(=O)CCCl)cc1`, the growth inhibition in assay [1] (setting [7]) is -10%; in assay [1] (setting [8]) it was 23%; in assay [1] (at 50.0 µM) it was 69.2%; in assay [2] (setting [7]), -9%; in assay [2] (setting [8]) it was -4%; in assay [2] (at 50.0 µM), 64.4%. The growth inhibition in assay [3] (setting [7]) is -7%; in assay [3] (setting [8]) it was 59%; in assay [3] (at 50.0 µM) it was 81.8% (active); in assay [4] (setting [7]) it was -24%; in assay [4] (setting [8]), -22%; in assay [4] (at 50.0 µM) it was 27.9%. The growth inhibition in assay [5] (setting [7]) is -8%; in assay [5] (setting [8]) it was 19%; in assay [5] (at 50.0 µM), 10.8%; in assay [6] (setting [7]), -11%; in assay [6] (setting [8]), -6%; in assay [6] (at 50.0 µM) it was 54.3%.
Turning to `Nc1[nH]cnc(=S)c1NC=O`, the growth inhibition in assay [1] (setting [7]) is -1%; in assay [1] (setting [8]), -4%; in assay [1] (at 50.0 µM), 13.9%; in assay [2] (setting [7]) it was -1%; in assay [2] (setting [8]), -5%; in assay [2] (at 50.0 µM) it was 2.8%. Besides, the growth inhibition in assay [3] (setting [7]) was -2%; in assay [3] (setting [8]), -5%; in assay [3] (at 50.0 µM), 35%; in assay [4] (setting [7]) it was -4%; in assay [4] (setting [8]), -5%; in assay [4] (at 50.0 µM) it was 0.4%. For the same compound, the growth inhibition in assay [5] (setting [7]) is 0%; in assay [5] (setting [8]), -3%; in assay [5] (at 50.0 µM) it was 42.3%; in assay [6] (setting [7]), -3%; in assay [6] (setting [8]), -3%; in assay [6] (at 50.0 µM) it was -1.9%.

These data come from PubChem BioAssay (NCI).
